Fam108B inh = Fam108B inhibition, counter-screen for RBBP9 inhibitors; recombinant Fam108B, FP-Rh probe fluorescence polarization; inhibition, % at 9.51 µM; hit rate 0.33% among 300,000; AID 1947;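 active means inhibition above the screen mean inhibition plus 3 SD, computed separately per campaign, cut at about 18% in these data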;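 further: inhibitors lower polarization as less probe binds the enzyme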
PAD4 FP inh = blocks human protein arginine deiminase 4. hit rate 0.41% among 330,000. inhibition, % at 6.36 µM. recombinant PAD4, RCA probe fluorescence polarization;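 active means percent inhibition above a cutoff equal to the mean of all tested compounds plus 3 SD, cut at about 15% in these data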;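 further: 0% = PAD4 with RCA probe and DMSO and 100% = probe without PAD4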
PME-1 inh = blocks human protein phosphatase methylesterase 1; recombinant PME-1, FP-Rh probe fluorescence polarization; Q9Y570; hit rate 0.53% among 320,000; inhibition, % at 5.9 µM; AID 2130;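 active means inhibition above the campaign mean of all compounds plus 3 SD, cut at about 26% in these data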;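 further: competitive labeling of PME-1 active site by serine hydrolase directed probe; 0% = PME-1 with DMSO and 100% = wells lacking PME-1 enzyme; inhibitors block probe labeling so polarization falls and inhibition rises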
pPAFAH inh = pPAFAH (human) enzyme inhibition. Q13093. recombinant pPAFAH, FP-rhodamine probe fluorescence polarization. hit rate 1.5% among 330,000. inhibition, % at 3.39 µM;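 active means inhibition above the mean inhibition across the screen plus 3 SD, cut at about 25% in these data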;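 further: inhibitors block binding of the rhodamine activity-based probe so polarization drops; 0% = enzyme with DMSO and 100% = wells lacking pPAFAH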
Target sequence (Q13093 whole entry, looked up): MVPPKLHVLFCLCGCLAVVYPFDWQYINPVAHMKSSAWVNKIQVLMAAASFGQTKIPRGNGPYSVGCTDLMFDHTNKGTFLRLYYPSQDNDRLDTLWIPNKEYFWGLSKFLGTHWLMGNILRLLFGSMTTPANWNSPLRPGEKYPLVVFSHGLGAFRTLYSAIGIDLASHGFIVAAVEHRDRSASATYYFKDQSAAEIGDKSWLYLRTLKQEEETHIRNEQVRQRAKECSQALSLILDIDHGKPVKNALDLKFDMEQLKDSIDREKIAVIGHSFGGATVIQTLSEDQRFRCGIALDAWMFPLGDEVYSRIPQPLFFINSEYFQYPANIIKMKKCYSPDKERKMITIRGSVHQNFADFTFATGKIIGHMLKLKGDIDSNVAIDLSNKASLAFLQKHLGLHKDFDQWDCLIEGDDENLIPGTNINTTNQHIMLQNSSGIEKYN
GSTO1 counter = blocks human GSTO1 in RBBP9 counter-screen; AID 1974; inhibition, % at 5.96 µM; P78417; recombinant GSTO1, activity-based probe fluorescence polarization; hit rate 1.1% among 300,000;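 active means inhibition above the campaign mean inhibition plus 3 SD, cut at about 35% in these data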;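 further: 0% = GSTO1-1 with DMSO and 100% = wells lacking GSTO1-1 enzyme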
Target sequence (P78417 whole entry, looked up): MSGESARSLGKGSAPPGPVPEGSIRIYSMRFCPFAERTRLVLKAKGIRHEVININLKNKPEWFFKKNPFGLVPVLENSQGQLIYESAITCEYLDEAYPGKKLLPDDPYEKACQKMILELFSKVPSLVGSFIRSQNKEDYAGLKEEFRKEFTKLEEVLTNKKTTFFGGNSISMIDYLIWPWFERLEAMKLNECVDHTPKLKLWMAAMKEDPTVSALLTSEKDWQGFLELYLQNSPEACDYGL
* hit, by the source's call; . = no result given. Shown are actives, neighbours in structure and some others; about 2.3% of the full set was active somewhere.

SMILES | Fam108B inh | PAD4 FP inh | PME-1 inh | pPAFAH inh | GSTO1 counter
CCOC(=O)N/N=C/c1ccc(OCCSc2ccc(Cl)cc2)c(OCC)c1 | -1.1 | -1.2 | -5.7 | 20.6 | -0.6
O=C(NC(C(=O)N/N=C/c1cc([N+](=O)[O-])ccc1O)c1n[nH]c(=O)c2ccccc12)c1ccccc1 (centres undefined) | 7.3 | 3.5 | 48.7* | 11.8 | -75.1
CC(=O)N1CCn2c3c(c4cc(C)ccc42)CCCC31 (centres undefined) | -3.1 | 1.7 | 9.5 | 7.9 | 10.2
C=CCn1c(SCC(=O)c2ccc(O)c(O)c2)nnc1-c1ccc(OC)cc1 | . | 3.4 | 5.4 | 29.8* | .
Cc1c(C)c2ccc(OCC(=O)N[C@@H](Cc3ccccc3)C(=O)O)cc2oc1=O | -0.9 | 1.2 | 4.9 | 1.0 | -8.3
Cc1ccc(S(=O)(=O)NCCc2ccncc2)cc1C | -0.3 | 0.1 | 0.3 | 1.6 | 3.5
C/C(=N\OC(=O)c1ccc(OC(C)C)cc1)c1ccc(C)c(C)c1 | -6.5 | -3.8 | -3.2 | 27.6* | 3.5
CCOC(=O)c1c2c(n(C)c1C)C(=O)C(=O)c1ccc(Br)cc1-2 | 16.5 | -2.9 | 25.2 | -3.4 | 72.0*
O=C(Cc1ccc(Cl)cc1)NCCc1c[nH]c2ccccc12 | 2.6 | 2.9 | 2.5 | 5.7 | 8.6
CCS(=O)(=O)c1ccc(O)c(NC(=O)/C=C/c2ccc(Cl)cc2)c1 | -5.4 | -1.4 | 3.5 | 28.1* | 8.8
O=C(c1cc(COc2ccc(F)cc2Cl)on1)N1CCN(C2CCCC2)CC1 | -0.6 | -2.9 | 1.6 | 26.0* | -1.3
N=c1oc2cc(O)ccc2cc1C(=O)Nc1nc2ccccc2s1 | 14.6 | -3.0 | 29.7* | 1.5 | -3.1
O=C(O)c1ccc(-n2c(O)c(C=C3N=c4ccccc4=N3)sc2=S)cc1 | -0.3 | -1.2 | 4.0 | 23.8 | -3.4
CCOc1ccc2nc(SCC(=O)N3CCCCCC3)c(C#N)cc2c1 | -2.2 | -1.4 | 4.4 | 2.4 | -9.2
COc1ccccc1/C=C/C=N/NC(=O)c1cc(-c2ccco2)[nH]n1 | -8.8 | -6.3 | -13.2 | 29.5* | -0.8
COc1ccccc1C(NC(C)=O)c1cc(Cl)c2cccnc2c1O (centres undefined) | 3.8 | 3.0 | 3.8 | 9.6 | 3.9
O=C(COc1ccccc1C(=O)NCc1ccccn1)Nc1ccc(Br)cc1 | -0.1 | -5.2 | 2.0 | 4.3 | 0.6
Cc1ccc(S(=O)(=O)N(CC(=O)NCC2CCCO2)c2cccc([N+](=O)[O-])c2)cc1 (centres undefined) | -0.1 | 4.7 | -5.2 | -1.9 | 10.6
Cc1ccc(CS(=O)(=O)CCC(=O)NCCc2ccccc2)cc1 | -1.5 | -2.6 | -1.5 | 24.6* | -1.9
CC(=O)n1cc(CO)c2ccccc21 | -3.5 | 0.3 | 0.6 | -0.6 | 6.8
CCn1c2ccccc2c2cc(NC(=O)c3ccccc3-c3ccccc3C(=O)O)ccc21 | 11.0 | -6.3 | 11.4 | 33.3* | 6.6
COCCCNS(=O)(=O)c1ccccc1 | -0.4 | 1.1 | 4.9 | 1.5 | 1.4
CCOC(=O)NNc1ccc2nonc2c1[N+](=O)[O-] | 12.4 | 51.5* | 4.0 | 19.0 | 88.9*
Cc1cccc(S(=O)(=O)Nc2cccc3c2C(=O)c2ccccc2-3)c1 | -0.7 | 0.1 | -2.4 | 4.5 | -10.7
Cc1cc(/C=C2\SC(N)=NC2=O)c(C)n1-c1ccc(F)cc1 | -1.1 | -4.4 | -3.7 | 10.3 | -11.3
SMILES | Fam108B inh | PAD4 FP inh | PME-1 inh | pPAFAH inh | GSTO1 counter
Cc1cc(=O)n2nc(N3CCC(C(=O)NCCc4ccc(Cl)cc4)CC3)sc2n1 | 0.3 | 2.2 | -2.9 | 5.7 | -2.1
N#Cc1c(N)n(CCOC(=O)c2cccc([N+](=O)[O-])c2)c2nc3ccccc3nc12 | 0.0 | 1.3 | 31.1* | 8.7 | 19.7
COCCN(C(=O)COC(=O)CCOc1cccc(C)c1)c1c(N)n(Cc2ccccc2)c(=O)[nH]c1=O | -1.8 | 8.3 | -0.5 | -0.1 | 0.0
Cc1cccc(N2CCN(C(=O)c3ccc4nc(-c5ccco5)c(-c5ccco5)nc4c3)CC2C)c1 (centres undefined) | 6.6 | -1.1 | -5.2 | 26.3* | 11.6
Cc1ccc(NC(=O)COn2nnc3ccc(S(=O)(=O)N(C)C)cc32)cc1F | -6.8 | 2.4 | -0.6 | 0.7 | 35.8*
CCCN(CCC)S(=O)(=O)c1ccc(Cl)c([N+](=O)[O-])c1 | 4.0 | -4.0 | -4.7 | -4.1 | 35.5*
O=C(COC(=O)c1ccc(Cl)c(S(=O)(=O)N2CCCCC2)c1)NCC1CCCO1 (centres undefined) | -2.7 | -2.6 | 3.3 | 11.7 | -2.2
CC(C)(C)c1ccc(NC(=O)COC(=O)c2ccc(NS(=O)(=O)c3ccc(F)c(F)c3)cc2)cc1 | -14.4 | 1.8 | -13.4 | 30.6* | -19.2
CCc1cc(-c2n[nH]c(C)c2Oc2ccc(C(C)C)cc2)c(O)cc1O | 9.5 | 2.4 | 3.9 | 31.0* | -2.1
CCN1C(=O)CC(NNC(=O)c2ccc(Cl)cc2)C1=O (centres undefined) | 2.4 | -2.9 | -5.4 | 5.2 | 16.7
COc1ccc(N2CCN(C(=O)c3cn(CC4CCCCC4)nn3)CC2)cc1 | 0.7 | -0.1 | -0.6 | 28.3* | -0.1
Cc1nonc1CN(C)C(=O)c1cc(COc2ccc(F)cc2Cl)on1 | -3.7 | 2.6 | -1.1 | 26.1* | 1.4
Cc1ccc(S(=O)(=O)Nc2ccc3c(c2)CC(=O)N([C@H](C)CO)C[C@@H](C)[C@H](CN(C)Cc2ccc(-c4ccccc4)cc2)O3)cc1 | . | 2.6 | . | 19.5 | .
Cc1ccc(S(=O)(=O)N(C)C)cc1NC(=O)COC(=O)c1sc2cc(Cl)ccc2c1Cl | -19.2 | 2.0 | -7.5 | 31.9* | -21.6
CN(C)CCCN1c2ccccc2Sc2ccc(Cl)cc21 | 1.7 | -0.9 | 2.2 | 2.0 | 2.0
O=C(CCN1C(=O)/C(=C/c2ccccc2Cl)SC1=S)NNC(=O)c1ccccc1O | -4.6 | -8.2 | 1.1 | 29.6* | 13.8
Nc1ccccc1-n1cccc1 | -2.9 | -0.1 | -1.5 | 3.9 | 7.3
OCCCNc1ncnc2c1[nH]c1ccccc12 | -0.8 | 0.5 | 2.8 | -0.2 | 2.5
C/C(=N\NC(=O)c1ccccc1O)c1cccc(NC(=O)c2ccccc2)c1 | -5.9 | -4.8 | -7.0 | 8.2 | 5.0
COc1ccc(CCNC(=O)c2ccc(CSc3ccccc3)o2)cc1 | 3.1 | -1.9 | -2.5 | 25.2* | -6.8
O=C1c2ccccc2C(=O)c2c(O)c(O)cc(O)c21 | . | 95.5* | . | 47.0* | .
Cc1ccc(-n2nc3c(c2NC(=O)c2cccs2)CS(=O)(=O)C3)cc1C | 1.1 | 10.6 | -12.3 | -3.7 | 3.6
O=C1NC(=O)/C(=C/c2ccc(-c3cc(C(=O)O)ccc3Cl)o2)S1 | 3.1 | -6.3 | -10.0 | 18.0 | -71.7
Cc1nc(-c2ccccc2)cc(=O)[nH]1 | 0.0 | -2.0 | -8.2 | 1.3 | 0.8
Oc1ccc(N2CCN(C(=S)NCCc3ccccc3)CC2)cc1 | 2.2 | 6.9 | 8.9 | 29.3* | 18.1
CC(C)CNC(=O)COC(=O)c1ccc([N+](=O)[O-])cc1Cl | -0.3 | -0.8 | 1.4 | 29.4* | 0.8
CCN(CC)CCCN1C=C2C(=O)C(C)(OC(=O)CCC(=O)OC)C(=O)C(Br)=C2C=C1c1ccc(OC)cc1 (centres undefined) | 6.8 | -18.7 | 3.6 | 22.3 | 32.7
CC(Sc1nnc(-c2ccncc2)n1C)C(=O)Nc1nccs1 (centres undefined) | -2.7 | -4.1 | 1.8 | 3.0 | 6.5
COc1ccc(-c2nc(NC(=O)c3[nH]c(C)c(C(C)=O)c3C)sc2C)cc1 | 15.8 | 1.5 | 46.8* | 11.1 | -35.5

Screening results: PubChem BioAssay, The Scripps Research Institute Molecular Screening Center
